Legend:
Conditions in all cases: concentration: 1 μM, replicates: in singlicate; n = 1
FAK = test system: T1, FAK
T1 construct: gene PTK2

FER = test system: FER
FES = test system: FES
FGFR1 = test system: FGFR1
FGFR2 = test system: FGFR2
FGFR3 = test system: FGFR3
FGFR4 = test system: FGFR4
FGR = test system: FGR
FLT1 = test system: FLT1
FLT3-autoinhibited = test system: FLT3-autoinhibited
FLT3 = test system: FLT3
FLT4 = test system: FLT4
FRK = test system: FRK
FYN = test system: FYN
GAK = test system: GAK
GCN2(Kin.Dom.2,S808G) = test system: T2, GCN2(Kin.Dom.2,S808G)
T2 construct: gene EIF2AK4

GRK1 = test system: GRK1
GRK2 = test system: T3, GRK2
T3 construct: gene ADRBK1

GRK3 = test system: T4, GRK3
T4 construct: gene ADRBK2

GRK4 = test system: GRK4
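Further: KINOMEscan kinase panel screen.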

Row | Structure (SMILES) | %Inh (FAK) [%] | %Inh (FER) [%] | %Inh (FES) [%] | %Inh (FGFR1) [%] | %Inh (FGFR2) [%] | %Inh (FGFR3) [%] | %Inh (FGFR4) [%] | %Inh (FGR) [%] | %Inh (FLT1) [%] | %Inh (FLT3-autoinhibited) [%] | %Inh (FLT3) [%] | %Inh (FLT4) [%] | %Inh (FRK) [%] | %Inh (FYN) [%] | %Inh (GAK) [%] | %Inh (GCN2(Kin.Dom.2,S808G)) [%] | %Inh (GRK1) [%] | %Inh (GRK2) [%] | %Inh (GRK3) [%] | %Inh (GRK4) [%]
1 | CN(C)CCN(C)C(=O)c1cc(-c2ccncc2)c(-c2ccc(Cl)c(O)c2)o1.Cl.Cl [SB-710397] | 0 | 0 | 0 | 0 | 0 | 5 | 0 | 16 | 43 | 0 | 0 | 7 | 43 | 0 | 29 | 0 | 4 | 0 | 54 | 0
2 | CCCc1ccc(S(=O)(=O)NC2CCN(c3ccnc(Nc4ccc(F)cc4)n3)C2)cc1 (stereo not shown) [GSK1379715] | 0 | 0 | 0 | 0 | 0 | 2 | 11 | 23 | 18 | 0 | 0 | 0 | 8 | 0 | 10 | 0 | 100 | 0 | 33 | 0
3 | Cc1cccc(-c2nc(Nc3ccc4[nH]ncc4c3)c3ccccc3n2)n1 [GW857175] | 0 | 11 | 0 | 5 | 0 | 0 | 0 | 0 | 12 | 32 | 13 | 6 | 3 | 0 | 0 | 5 | 3 | 40 | 0 | 10
4 | Nc1nc(-c2nccs2)c(-c2ccnc3ccccc23)s1 [GW693542] | 0 | 15 | 0 | 8 | 0 | 0 | 8 | 9 | 24 | 0 | 2 | 0 | 0 | 17 | 45 | 17 | 0 | 0 | 39 | 21
5 | CS(=O)(=O)c1ccc(-c2nc3n(c2-c2ccncc2)CCC3)cc1 [SKF-105942] | 0 | 1 | 22 | 0 | 0 | 2 | 18 | 43 | 11 | 0 | 0 | 0 | 16 | 12 | 7 | 9 | 7 | 0 | 24 | 23
6 | COc1cc2ncnc(Nc3ccc4nc(-c5ccccc5)[nH]c4c3)c2cc1OC.Cl [GW282450] | 0 | 42 | 6 | 10 | 0 | 0 | 14 | 14 | 38 | 0 | 0 | 0 | 0 | 34 | 68 | 0 | 0 | 0 | 14 | 11
7 | Cc1ccc(C(=O)Nc2ccc(Nc3ccnc4cc(-c5ccccn5)ccc34)cc2O)cc1.Cl [GW440146] | 0 | 30 | 0 | 1 | 0 | 0 | 0 | 59 | 28 | 0 | 0 | 0 | 48 | 41 | 7 | 12 | 0 | 0 | 24 | 0
8 | Fc1cccc(COc2nnc(-c3ccc4c(c3)CCO4)o2)c1 | 0 | 0 | 14 | 5 | 0 | 0 | 0 | 19 | 0 | 3 | 4 | 0 | 0 | 0 | 2 | 5 | 0 | 0 | 23 | 0

Reference: publication PMC5540273 (PLoS ONE, 2017)
